Several values for one entry are separate records, joined by “and”; a condition that tells them apart may be missing. Equal values may be shown once. A number with no mark means an inactive call. For some of these results: Measured potencies and affinities stand elsewhere. Activity calls are given as the source filed them. Unless noted, the rule behind the calls is not given here.
How the values were obtained:
[1] = antimalarial activity against Dd2 strain (AID 2302;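 active = growth inhibition above 50% at the single 2 µM test dose, taken to imply half-maximal potency below 2 µM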;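 note: 0% = DMSO untreated growth and 100% = chloroquine plus artemisinin killed control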); conditions: P. falciparum Dd2 in RBCs, LDH growth readout, 72 h; at 2 µM; stronger effect = higher value
[2] = human hepatoma cell viability loss – ATP luminescence, cytotoxicity control for P. falciparum antimalarial project, primary screen (AID 2303;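 active = inhibition above 50%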;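 note: 0% = DMSO wells and 100% = digitonin-killed cells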); conditions: HepG2 viability, 24-48 h, at 10 µM, stronger effect = higher value
[3] = target: L-lactate dehydrogenase (Plasmodium falciparum (isolate CDC / Honduras)) (UniProt Q27743); test: PfLDH activity inhibition – cell lysate, 3D7 strain, counter-screen for P. falciparum growth inhibition project (AID 2304);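 note: 0% = vehicle and 100% = reference inhibitor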; conditions: P. falciparum 3D7 crude extract, LDH APAD/NBT absorbance; at 2 µM; stronger effect = higher value
Sequence of L-lactate dehydrogenase (Plasmodium falciparum (isolate CDC / Honduras)) (Q27743 whole entry, looked up): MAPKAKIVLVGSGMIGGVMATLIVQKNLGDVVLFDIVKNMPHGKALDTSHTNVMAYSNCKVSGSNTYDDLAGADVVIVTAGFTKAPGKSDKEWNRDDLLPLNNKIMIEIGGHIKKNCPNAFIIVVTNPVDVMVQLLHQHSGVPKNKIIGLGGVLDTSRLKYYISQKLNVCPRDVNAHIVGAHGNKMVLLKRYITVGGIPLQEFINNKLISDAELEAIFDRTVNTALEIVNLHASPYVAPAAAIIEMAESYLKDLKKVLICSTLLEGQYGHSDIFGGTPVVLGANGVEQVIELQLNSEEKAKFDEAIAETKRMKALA

[4] = inhibition of 3D7 malaria parasite growth – strain 3D7 (AID 2306);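 note: 0% = DMSO wells and 100% = chloroquine plus artemisinin control wells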; conditions: P. falciparum 3D7 erythrocytic growth, LDH absorbance, 72 h; at 2 µM; stronger effect = higher value
[5] = target: Calcium-dependent protein kinase 1 (Plasmodium falciparum (isolate 3D7)) (UniProt P62344); test: PfCDPK1 kinase inhibitors, biochemical, TCAMS library (AID 1159585; cut-off not given, nearly all actives have IC50 up to about 0.98 µM;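 note: inhibitors leave more ATP so luminescence rises with inhibition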); conditions: recombinant PfCDPK1, Kinase-Glo ATP depletion luminescence
Sequence of Calcium-dependent protein kinase 1 (Plasmodium falciparum (isolate 3D7)) (P62344 whole entry, looked up): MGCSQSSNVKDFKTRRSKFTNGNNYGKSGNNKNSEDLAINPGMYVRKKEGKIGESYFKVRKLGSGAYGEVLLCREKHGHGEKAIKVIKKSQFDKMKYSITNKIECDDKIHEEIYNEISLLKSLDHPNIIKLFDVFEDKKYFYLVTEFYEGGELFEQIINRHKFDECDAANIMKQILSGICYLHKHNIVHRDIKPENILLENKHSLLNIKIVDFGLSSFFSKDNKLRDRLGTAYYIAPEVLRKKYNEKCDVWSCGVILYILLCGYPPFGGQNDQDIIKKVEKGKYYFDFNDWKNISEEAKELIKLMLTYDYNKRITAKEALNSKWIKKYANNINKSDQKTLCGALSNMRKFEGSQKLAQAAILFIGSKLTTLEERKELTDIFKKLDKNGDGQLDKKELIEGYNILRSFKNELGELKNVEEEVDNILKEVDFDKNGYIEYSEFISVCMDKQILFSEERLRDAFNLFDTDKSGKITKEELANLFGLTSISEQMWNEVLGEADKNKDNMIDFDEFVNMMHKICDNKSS

[6] = target: Plasmodium falciparum protein kinase 6 (PK6, PF3D7_1337100) (UniProt Q8IDW1); test: PfPK6 kinase inhibitors, biochemical, TCAMS library (AID 1159586); conditions: recombinant PfPK6, Kinase-Glo ATP depletion luminescence
Sequence of Plasmodium falciparum protein kinase 6 (PK6, PF3D7_1337100) (Q8IDW1 1-305): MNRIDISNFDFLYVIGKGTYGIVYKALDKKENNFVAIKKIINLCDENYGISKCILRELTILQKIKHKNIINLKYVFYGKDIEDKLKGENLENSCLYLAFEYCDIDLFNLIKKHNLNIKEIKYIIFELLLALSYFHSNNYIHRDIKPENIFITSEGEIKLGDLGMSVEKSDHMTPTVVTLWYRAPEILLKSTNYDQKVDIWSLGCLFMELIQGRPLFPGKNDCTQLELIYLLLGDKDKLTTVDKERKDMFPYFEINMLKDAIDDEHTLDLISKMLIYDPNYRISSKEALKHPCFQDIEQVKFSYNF

[7] = target: Protein kinase 7 (PK7), Plasmodium falciparum 3D7 (PF3D7_0213400) (UniProt Q7YTF7); test: inhibition of Plasmodium PK7 catalytic activity – biochemical, TCAMS antimalarial set, Kinase-Glo luminescence (AID 1159587); conditions: recombinant PfPK7, Kinase-Glo ATP depletion luminescence
Sequence of Protein kinase 7 (PK7), Plasmodium falciparum 3D7 (PF3D7_0213400) (Q7YTF7 1-343): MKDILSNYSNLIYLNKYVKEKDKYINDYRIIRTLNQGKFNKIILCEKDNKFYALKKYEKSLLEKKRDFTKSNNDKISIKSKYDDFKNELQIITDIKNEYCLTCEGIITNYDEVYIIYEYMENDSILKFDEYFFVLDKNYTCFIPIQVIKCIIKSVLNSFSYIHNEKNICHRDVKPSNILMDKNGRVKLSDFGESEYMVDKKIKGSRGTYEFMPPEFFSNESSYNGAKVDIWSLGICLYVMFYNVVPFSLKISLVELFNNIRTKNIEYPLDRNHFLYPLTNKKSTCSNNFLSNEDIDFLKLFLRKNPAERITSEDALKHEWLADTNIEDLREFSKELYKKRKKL

[8] = target: Calcium-dependent protein kinase 4 (Plasmodium falciparum (isolate 3D7)) (UniProt Q8IBS5); test: PfCDPK4 kinase inhibitors, biochemical, TCAMS library (AID 1159588; cut-off not given, nearly all actives have IC50 up to about 0.91 µM); conditions: recombinant PfCDPK4, Kinase-Glo ATP depletion luminescence
Sequence of Calcium-dependent protein kinase 4 (Plasmodium falciparum (isolate 3D7)) (Q8IBS5 whole entry, looked up): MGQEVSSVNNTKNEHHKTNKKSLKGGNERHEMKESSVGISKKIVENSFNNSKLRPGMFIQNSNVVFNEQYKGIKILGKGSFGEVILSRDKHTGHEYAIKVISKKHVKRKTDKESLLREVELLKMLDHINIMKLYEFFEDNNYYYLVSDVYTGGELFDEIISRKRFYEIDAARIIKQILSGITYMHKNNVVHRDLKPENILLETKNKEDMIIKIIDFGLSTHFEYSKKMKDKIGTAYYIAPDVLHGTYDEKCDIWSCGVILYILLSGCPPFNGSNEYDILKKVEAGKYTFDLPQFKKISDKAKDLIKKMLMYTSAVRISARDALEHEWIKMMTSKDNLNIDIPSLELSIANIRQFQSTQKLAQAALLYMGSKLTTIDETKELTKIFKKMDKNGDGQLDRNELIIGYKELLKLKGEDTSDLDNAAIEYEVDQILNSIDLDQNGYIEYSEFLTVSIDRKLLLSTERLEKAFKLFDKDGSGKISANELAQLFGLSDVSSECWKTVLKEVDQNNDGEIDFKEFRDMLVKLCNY

Structure (SMILES)	growth inhibition [1]	inhibition [2]	inhibition [3]	growth inhibition [4]	outcome [5]	outcome [6]	outcome [7]	outcome [8]
COC(=O)c1ccc(CC(C)NCC(O)c2cccc(SC(F)(F)F)c2)cc1 (centres undefined)	72% (active)	7%	-2%	96% (active)	inactive	inactive	inactive	inactive
O=C(Nc1ccccc1OC(F)(F)F)NC1CCC(CN2CCC(c3c[nH]c4ccccc34)CC2)CC1 (centres undefined)	60% (active) and 70% (active)	33% and 35%	6% and 8%	101% (active) and 99% (active)	inactive	inactive	inactive	inactive
O=C(/C=C/c1ccc(Cl)c(Cl)c1)NC1CCC(CN2CCC(c3c[nH]c4cc(O)ccc34)CC2)CC1 (centres undefined)	98% (active)	18%	-10%	100% (active)	inactive	inactive	inactive	inactive
O=C(/C=C/c1ccc(Cl)c(Cl)c1)NCCC1CCC(N2CCC(c3c[nH]c4ccc(O)cc34)CC2)CC1 (centres undefined)	3%	19%	-7%	102% (active)	inactive	inactive	inactive	inactive
COc1cc(NCCCNC(=O)c2cn(Cc3ccccc3)c3ccccc23)nc2ccccc12	66% (active)	13%	0%	101% (active)	inactive	inactive	inactive	inactive
CC(Cc1ccc(Sc2ccccc2)cc1)NCC(O)c1cccc(C(F)(F)F)c1 (centres undefined)	53% (active)	-1%	2%	99% (active)	inactive	inactive	inactive	inactive
O=C(NC1CCC(CN2CCC(c3c[nH]c4ccccc34)CC2)CC1)c1cc(-c2ccccc2)c(C(F)(F)F)s1 (centres undefined)	101% (active)	55% (active)	2%	100% (active)	inactive	inactive	inactive	inactive
CC[C@H]1CN2CC[C@H]1C[C@H]2[C@H](O)c1cc(-c2ccc(F)cc2C)nc2ccc(OC)cc12	100% (active)	-2%	-3%	99% (active)	inactive	inactive	inactive	inactive
COc1ccc(CN2CCN(CCOC(c3ccccc3)c3ccc(Cl)cc3)CC2)c(O)c1 (centres undefined)	98% (active)	12%	0%	99% (active)	inactive	inactive	inactive	inactive
CCc1ccc(CC(C)NCC(O)c2ccccc2)cc1 (centres undefined)	77% (active)	-7%	-3%	89% (active)	inactive	inactive	inactive	inactive
COc1cc2c(c(OC)c1OC)C[C@H]1c3c(cc4c(c3-2)OCO4)CCN1C	30%	7%	-1%	84% (active)	inactive	inactive	inactive	inactive
CCOc1ccc(CN(CCc2ccc3c(c2)OCO3)Cc2cc(OC)ccc2O)cc1	88% (active)	3%	-4%	96% (active)	inactive	inactive	inactive	inactive
CN1CC=C(c2c[nH]c3ccc(Sc4ccccc4)cc23)CC1	99% (active)	36%	-2%	98% (active)	inactive	inactive	inactive	inactive
CCCCCOc1ccc(CC(C)NCC(O)c2cccc(Cl)c2)cc1 (centres undefined)	99% (active)	0%	2%	101% (active)	inactive	inactive	inactive	inactive
Cc1[nH]c2cc(Cl)ccc2c1C1=CCN(CCCCC2(C)C(=O)Nc3c(F)cccc32)CC1 (centres undefined)	74% (active)	14%	3%	90% (active)	inactive	inactive	inactive	inactive
Cc1ccc(CC(C)NCC(O)c2cccc(C(F)(F)F)c2)c(C)c1 (centres undefined)	99% (active)	3%	-1%	99% (active)	inactive	inactive	inactive	inactive
CCN(CC)CCN1C(=O)C(O)(c2ccccc2Cl)c2c1cc(C#N)cc2C(F)(F)F (centres undefined)	19%	21%	-1%	88% (active)	inactive	inactive	inactive	inactive
CC[C@H]1CN2CC[C@H]1C[C@H]2[C@H](O)c1cc(-c2ccccc2C(F)(F)F)nc2ccc(OC)cc12	99% (active)	-4%	-5%	98% (active)	inactive	inactive	inactive	inactive
Oc1ccc2[nH]cc(C3=CCN(CCc4ccccc4)CC3)c2c1	60% (active)	11%	3%	96% (active)	inactive	inactive	inactive	inactive
Cc1[nH]c2ccccc2c1C1=CCN(CCCCC2(C)C(=O)Nc3ccccc32)CC1 (centres undefined)	89% (active)	8%	-4%	94% (active)	inactive	inactive	inactive	inactive
O=C(Nc1ccc(CN2CCC(c3c[nH]c4ccc(O)cc34)CC2)cc1)c1ccc(-c2ccccc2)cc1	100% (active)	33%	1%	100% (active)	inactive	inactive	inactive	inactive
Cc1[nH]c2ccccc2c1C1=CCN(CCN2CCOc3c(Br)cccc3C2=O)CC1	76% (active)	15%	-3%	97% (active)	inactive	inactive	inactive	inactive
CC[C@H]1CN2CC[C@@H]1C[C@H]2[C@H](O)c1cc(N2CCC(CO)CC2)nc2ccc(OC)cc12	99% (active)	4%	-1%	99% (active)	inactive	inactive	inactive	inactive

Source: PubChem BioAssay
